GRK2 inh: human GRK2 inhibition via aptamer displacement; P25098; hit rate 0.59% among 330,000; bead flow cytometry, FAM-aptamer displacement from GRK2; inhibition of aptamer binding, % at 10 µM;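 active = inhibition of aptamer binding above 40%, roughly 3 SD of noise, on plates passing a quality check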;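 also: median bead fluorescence of bound FAM aptamer so fluorescent compounds give negative values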
A3G deaminase: APOBEC3G (human) deaminase inhibition | inhibition, % at 20 µM | Q9HC16 | AID 493012 | recombinant A3G, ssDNA deamination FAM/TAMRA fluorescence | hit rate 0.28% among 330,000;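 active = inhibition of at least 40% at 20 µM, with no more than 30% in the related APOBEC3A deaminase screen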;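 also: plate controls were DMSO wells with A3G for no effect and wells lacking A3G enzyme for full effect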
Target sequence (Q9HC16 whole entry, looked up): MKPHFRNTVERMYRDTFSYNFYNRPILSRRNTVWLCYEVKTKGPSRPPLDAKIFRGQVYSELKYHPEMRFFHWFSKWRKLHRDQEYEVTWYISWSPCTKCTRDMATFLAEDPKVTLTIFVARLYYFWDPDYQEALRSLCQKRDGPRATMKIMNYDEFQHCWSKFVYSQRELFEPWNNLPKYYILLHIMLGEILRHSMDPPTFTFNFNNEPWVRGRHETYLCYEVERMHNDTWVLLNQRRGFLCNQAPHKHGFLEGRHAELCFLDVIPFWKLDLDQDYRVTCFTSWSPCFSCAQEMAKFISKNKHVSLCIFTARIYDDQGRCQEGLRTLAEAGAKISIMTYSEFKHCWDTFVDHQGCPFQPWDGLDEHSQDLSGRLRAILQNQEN
A3A deaminase: inhibitors of human APOBEC3A DNA deaminase; P31941; recombinant A3A, FAM/TAMRA ssDNA deamination fluorescence; inhibition, % at 20 µM; hit rate 0.41% among 330,000; AID 493011;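 active = at least 40% inhibition at 20 µM here, with at most 30% in a related deaminase screen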;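 also: plate controls were A3A with DMSO for no effect and wells lacking A3A enzyme for full effect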
Target sequence (P31941 whole entry, looked up): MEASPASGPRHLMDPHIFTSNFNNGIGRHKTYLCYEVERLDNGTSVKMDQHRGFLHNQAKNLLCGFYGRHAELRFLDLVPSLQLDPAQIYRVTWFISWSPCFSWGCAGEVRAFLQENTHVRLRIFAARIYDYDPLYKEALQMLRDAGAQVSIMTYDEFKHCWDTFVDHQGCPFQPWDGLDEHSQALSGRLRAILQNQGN
VLA-4 inh: inhibition in a human VLA-4 binding assay | P13612 | VLA-4 expressing cells, ligand binding flow cytometry | inhibition, % (about 7 µM as worked out from the volumes in the protocol) | hit rate 0.2% among 330,000 | AID 2557; in the data active = inhibition above about 50%
GRK2 CP1: confirmation of human GRK2 inhibitors displacing RNA aptamer. shares compounds with GRK2 inh. aptamer displacement, % at 10 µM. hit rate 4% among 2,000. AID 504451. bead-bound GRK2, FAM-aptamer displacement, flow cytometry;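 active = aptamer displacement above 40%, near three times the noise of non-fluorescent compounds, on plates passing quality checks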;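 also: negative values mostly reflect intrinsic compound fluorescence rather than true enhancement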
Aptamer quench 1: quenches fluorescent RNA aptamer, GRK2 hit artifact; 110 tested, under 10 active; shares compounds with GRK2 inh; Fluorescent RNA aptamer beads, quenching, flow cytometry; active compounds read high; fluorescence change (kMESF span), kMESF (test concentration not listed);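 active = compounds whose bead fluorescence drops by more than 37 kMESF across the dose range, marking them as dye quenchers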
Aptamer quench SP: counter-screen for GRK2 aptamer inhibitors: fluorescent aptamer quenchers | shares compounds with GRK2 inh | Carboxyfluorescein RNA aptamer on beads, flow cytometry quenching; active compounds read low | fluorescence response (% of DMSO), % at 10 µM | 2,000 tested, under 10 active;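 active = compounds that quench the bead-bound fluorescent RNA probe, cutting fluorescence to under half of the solvent control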;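 also: counterscreen run without GRK2 so only probe quenching by compound is measured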
GRK2 confirm 2: human GRK2 inhibition confirmation, cherry pick 2; shares compounds with GRK2 inh; bead-bound GRK2, FAM-aptamer displacement, flow cytometry; inhibition of aptamer binding, % at 10 µM; 360 tested, under 10 active; AID 504782;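 active = inhibition of aptamer binding above 40%, about triple the noise seen with nonglowing compounds, on plates passing quality control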;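 also: negative values mostly come from compounds that fluoresce themselves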
FAM quench CP2: quenches fluorescent RNA aptamer, GRK2 hit artifact; shares compounds with GRK2 inh; carboxyfluorescein RNA aptamer beads, flow cytometry quenching; active compounds read low; fluorescence response vs DMSO, % at 10 µM; 360 tested, under 10 active; AID 588494;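 active = response vs DMSO under 50%, meaning signal dropped by over half, treated as fluorescence quencher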;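 also: labelled aptamer on streptavidin beads without GRK2 as a quench counter-screen; 100% = bead fluorescence of DMSO wells and lower means quenching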
FAM quench DR: quenches fluorescent RNA aptamer, GRK2 hit artifact | shares compounds with GRK2 inh | Bead-bound FAM RNA aptamer fluorescence quenching, flow cytometry; active compounds read low | fluorescence ratio to DMSO, % at 11.1 µM | 35 tested, under 10 active;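 active = compounds that dim the fluorescent label, raw bead signal shifting by over 33 units between lowest and highest dose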
* marks the source's active call; other numbers are inactive results; nt = no result shown. Sampled rows, rich in hits. Any-hit rate of the full collection: about 1.4%.

SMILES	GRK2 inh	A3G deaminase	A3A deaminase	VLA-4 inh	GRK2 CP1	Aptamer quench SP	others
Cc1cc2cc(CNC(=O)c3ccc4c(c3)OCO4)ccc2n1C	22	1	4	-1	4	94
CCOc1cc(Br)ccc1S(=O)(=O)NCc1ccccc1	5	-5	-4	1	nt	nt
COc1ccccc1OCC(=O)N1CCN(C(=O)COc2ccccc2OC)CC1	0	-7	-2	0	nt	nt
CC(=O)N1c2ccc(S(=O)(=O)N3c4ccccc4CC3C)cc2CC1C (stereo not drawn)	0	1	-2	0	nt	nt
COC(=O)NCC(c1cccnc1)N1CCOCC1 (stereo not drawn)	1	-3	-3	-7	nt	nt
O=C(CSc1nnc(-c2ccc(Br)cc2)n1CCc1ccccc1)NC1CCS(=O)(=O)C1 (stereo not drawn)	0	0	2	2	nt	nt
Cc1nc(SCC(=O)O)c(C#N)c2c1CCCC2	82*	33	86	-10	15	101
CC(C)N(c1ccccc1)c1ccc(NC(=O)C2CCCO2)cc1 (stereo not drawn)	0	-2	0	15	nt	nt
Cc1c(NS(=O)(=O)c2cccc(C(=O)NC(C)c3ccccc3)c2)c(=O)n(-c2ccccc2)n1C (stereo not drawn)	nt	nt	nt	nt	0	104
COc1cc(C2C(C#N)=C(N)Oc3c2ccc2ccccc32)ccc1OCC(=O)Nc1ccc(C)cc1 (stereo not drawn)	0	0	3	-16	1	94
CC(C)Cn1c(N)c(C(=O)CSc2ccccc2)c(=O)n(C)c1=O	47*	nt	nt	2	-3	97
COCCNC(=O)c1cc2ncc(Br)cn2n1	0	-6	9	8	nt	nt
O=C(/C=C/c1ccc(Br)o1)OCc1nc2ccsc2c(=O)[nH]1	88*	80	93	4	16	99
COc1cccc(C2=NO[C@@H]3C(=O)N(c4ccc5c(c4)OCCO5)C(=O)[C@H]23)c1OC	3	-7	-6	11	nt	nt	GRK2 confirm 2=1;FAM quench CP2=102
Cc1noc(C)c1C(=O)NCCCc1ccccc1	0	-7	-4	7	nt	nt
Cc1ccc(S(=O)(=O)N2CCN(C(=O)COC(=O)CCOc3ccccc3)CC2)c(C)c1	63*	12	37	14	-3	100
CCOc1ccc(CC(=O)NCc2ccc3c(c2)cc(C)n3C)cc1	0	-1	-2	-10	-3	100
CC1(c2ccccc2)CC(C)(C)N2C(=O)Cc3cccc1c32 (stereo not drawn)	50*	-4	4	2	1	99
Cc1nn(-c2ccccc2)c2c1C(=O)N(Cc1ccccc1)C(=O)C(C)(C)C2	44*	-1	-5	28	-1	95
O=C(c1ccco1)N(CCCN1CCOCC1)c1nc(-c2ccc(Cl)cc2)cs1	2	-2	-1	14	1	103
CN1CCN(C(=O)C2=C[C@H](c3ccc(Br)cc3)C[C@H](OCCCCO)O2)CC1	0	27	3	7	nt	nt
Cc1ccc(S(=O)(=O)N(C)CC(=O)OCC(=O)NC(=O)NC(C)C)cc1	0	6	3	4	nt	nt
COc1ccc(CNC(=O)C2CCCN(Cc3nc(-c4cccc(C)c4)oc3C)C2)cc1 (stereo not drawn)	0	-3	-1	-10	0	95
O=C(OCC(=O)N1CCCC1)c1ccc(OC(F)(F)F)cc1	1	-2	-2	-3	nt	nt
O=C(NC1CCCc2ccccc21)c1cccc(S(=O)(=O)N2CCN(c3ccccc3)CC2)c1 (stereo not drawn)	2	4	7	19	1	128
SMILES	GRK2 inh	A3G deaminase	A3A deaminase	VLA-4 inh	GRK2 CP1	Aptamer quench SP	others
COc1cc(C2Nc3ccc4ccccc4c3C3=C2C(=O)CC(C)(C)C3)ccc1OCC(=O)O (stereo not drawn)	0	-7	-2	7	nt	nt
O=C(NC(Cc1ccccc1)C(=O)N1CCCCCC1)c1ccccc1 (stereo not drawn)	3	8	5	-1	nt	nt
CCOc1ccc2c(c1)C(c1ccc(C)cc1)=NNC(c1ccc(OC)cc1)=N2	2	-5	-2	34	nt	nt
O=C(Oc1ccc(C(=S)N2CCOCC2)cc1Br)c1cc(Cl)ccc1Cl	0	-5	-5	18	nt	nt
O=C(Nc1nc(-c2ccc(Cl)cc2)cs1)NC1CCCCC1	1	-9	0	5	nt	nt
CN(CCO)c1ccc(C=NNc2ccc([N+](=O)[O-])cc2S(=O)(=O)Nc2ccccc2C(=O)O)cc1	35	-7	-2	-23	11	101
O=C(CSc1nnc(SCc2ccc(Cl)cc2)s1)N1CCN(C(=O)c2ccco2)CC1	22	1	2	1	nt	nt
O=C(Nc1ccccc1C(=O)Nc1ccc(Br)cn1)c1ccccc1Cl	44*	-1	-2	32	nt	nt	GRK2 confirm 2=16;FAM quench CP2=100
Cn1ccc2cc3c(cc21)CCN3C(=O)Nc1cccnc1	57*	5	18	20	-13	72
CCOCCCNC(=O)c1ccc(N2CCCC2)c(NS(=O)(=O)c2ccc(C)cc2)c1	96*	-3	1	9	1	94
Cc1cc(C)n(-c2nc3c(c(=O)[nH]c(=O)n3C)n2CC(O)COc2ccc(Cl)cc2Cl)n1 (stereo not drawn)	72*	-10	-4	13	3	96
Cc1nc2cc(C(F)(F)F)ccc2n1CCNc1nc(-c2ccc(F)cc2)cs1	0	-9	-6	12	nt	nt
O=C(O)CC(C(=O)O)N1C(=O)/C(=C/c2ccc(-c3nc4ccccc4s3)o2)SC1=S (stereo not drawn)	44*	95	99	-6	8	181
CCOc1ccc(C(C)NC(=O)C2CCC2)cc1 (stereo not drawn)	100*	-4	4	-3	nt	nt	GRK2 confirm 2=-10;FAM quench CP2=101
Cc1ccc(C)c(N2CCN(C(=O)CCNS(=O)(=O)c3ccc4c(c3)oc(=O)n4C)CC2)c1	4	-9	2	10	nt	nt
CN(Cc1ccccc1)C(=O)COC(=O)CCC(=O)c1ccc(F)cc1	31	-6	-3	5	-4	97
CN1C(=O)N(C)C2(c3ccccc3)Nn3c(s/c(=C/c4ccccc4F)c3=O)=NC12c1ccccc1 (stereo not drawn)	0	-4	2	8	nt	nt
Fc1ccc2cc(-c3ccccc3F)ncc2c1	100*	-10	-4	16	nt	nt	GRK2 confirm 2=-33;FAM quench CP2=103
C/C(=N\NC(=O)c1ccccc1O)c1cccs1	2	1	3	-23	nt	nt
CCC1CCCCN1CCCNC(=O)C1CCN(S(=O)(=O)N2CCCCC2)CC1 (stereo not drawn)	15	-9	-6	-2	-41	112
CC(=O)N(CCc1ccccc1C)Cc1cc2ccc(C)cc2[nH]c1=O	61*	-9	-2	7	-1	104
